# According to ChEMBL document CHEMBL3988442, “University of Dundee, Small-Polar-MMV Screening Library” (2021):
# Out of some 48,000 compounds screened, about 13,000 (27%) showed an effect of 50% or more. Some of the results follow.
# System: Wolbachia pipientis
# Experiment: Anti-Wolbachia Cell-Based Screen
# Format: functional
# Set-up: scale not given: in the data most compounds retested in dose-response had high values
# Conditions: 5 µM
row,Compound,Percent Effect [%]
1,COCCNC(=O)c1cc2c(s1)CCN2C(=O)c1ccccc1,3.263
2,CCc1nc(C2CCCN2CC(=O)Nc2cc(C)on2)no1 (configuration not stated),106.9
3,CS(=O)(=O)N1CC(c2ccnc(Nc3ccccn3)n2)C1,102.3
4,Cc1noc(C)c1CN1CCOC2(CCCN(c3ccccn3)C2)C1 (configuration not stated),-3.1
5,CNC(=O)CCNC(=O)c1cc(Br)c2c(c1)OCCO2,13.5
6,Cc1nc(C)n(CC2CN(c3nnc(C)c(C)c3C#N)CCO2)n1 (configuration not stated),-9.439
7,Cc1cccc(-c2noc(CN3CCC(c4ccn[nH]4)CC3)n2)c1,-15.7
8,CC(C)NC(=O)N1CCN(CC2CC2)c2ncccc2C1.O=C(O)C(F)(F)F,-7.83
9,CNC(=O)CCNC(=O)c1ccccc1N1CCOCC1,-6.711
10,COc1ccc(OCC(=O)NC(C)c2ccccc2)c(C(=O)O)c1 (configuration not stated),-7.994
11,CC1=C[C@@H](CN2CCN(C)CC2)[C@H](C(C)C)C[C@H]1Cc1nnc(C)o1,-4.667
12,COc1ccc(-c2ccnc3nc(N4CCCCC4)[nH]c(=O)c23)cc1,107.2
13,Cc1cc2c(c(-c3cnccn3)c1)OC(CN)C2 (configuration not stated),-6.126
14,O=C(C1CCC1)N1CCN(Cc2ccsc2)[C@H]2CS(=O)(=O)C[C@H]21,-4.22
15,CCOc1ccc(N(C)S(=O)(=O)c2c[nH]c(C(C)C)n2)cc1,-17.69
16,Nc1cc(C(=O)NCC2CCN(Cc3cccc(O)c3)C2)ccn1 (configuration not stated),-106.2
17,N[C@H]1CN(S(=O)(=O)N2CCCC2)C[C@@H]1c1ccccc1,-9.902
18,CCOC(C)c1nc(CN2CCC(CNC(C)=O)CC2)cs1 (configuration not stated),-3.059
19,O=C(c1ccncc1)N1CCCC1c1nc(O)cc(-c2ccccn2)n1 (configuration not stated),134.3
20,CCC(C(=O)N(Cc1ccccc1OC)C1CC1)n1cccn1 (configuration not stated),-4.851
21,O=C(Cc1c[nH]c(=O)[nH]c1=O)N1CCC2(CCC(=O)N(C3CC3)C2)CC1,10.83
22,CC(CNS(N)(=O)=O)Oc1ccc(Cl)cc1 (configuration not stated),-13.16
23,COCc1nn(C(C)C)c2c1CCN(Cc1ccc(C)s1)C2.O=C(O)C(F)(F)F,2.652
24,CCC(NC(=O)c1ccc(COC)o1)c1nc(C(F)(F)F)cs1 (configuration not stated),-11.95
25,Cc1nc(CN2CCCC2Cn2cccn2)nc2ccccc12 (configuration not stated),5.126
26,CN(C)c1ccc2c(c1)CN(C(=O)c1c[nH]cn1)C2c1cnco1 (configuration not stated),3.646

row,Compound,Percent Effect [%]
1,Cn1c(CO)cnc1SC(C(=O)NC1CC1)c1ccccc1 (configuration not stated),-13.82
2,Cc1ccc(C(CNC(=O)Nc2cn[nH]c2)N2CCOCC2)o1 (configuration not stated),59.24
3,CNC(=O)[C@@H]1C[C@H](n2cc(-c3ccc(CN4CC=CC4)cc3)nn2)CN1,109.2
4,CN(C)Cc1ccnc(C2CCCN2Cc2ccc(F)cn2)n1 (configuration not stated),110.9
5,COc1cccc(CCC2CCCN(C(=O)c3cnccn3)C2)c1 (configuration not stated),-42.01
6,O=C(Cc1ccsc1)N1CCCCC1c1ccn2ccnc2n1 (configuration not stated),73.59
7,CC(CNCC1(S(C)(=O)=O)CCOCC1)c1ccc(F)cc1 (configuration not stated),6.37
8,CN1CC(=O)N(c2ccccc2)CC12CCN(S(C)(=O)=O)C2.O=C(O)C(F)(F)F (configuration not stated),10.77
9,O=c1cc(N2CCCC2)cnn1CCc1cccc(F)c1,9.222
10,CNC(=O)COc1ccccc1CNC1CCc2nc(C)nn2C1 (configuration not stated),-0.6489
11,CN(C)CC(=O)N1C[C@@H](Oc2ccccn2)[C@H]2OCCC[C@H]21,-36.21
12,CC(C)OC[C@H]1CCC[C@]12CN(S(=O)(=O)c1cn(C)cn1)CCO2,110
13,O=C(Cn1ccc2sccc2c1=O)NCc1ccc2c(c1)OCO2,0.2723
14,COCC(=O)NCC[C@H]1CC(C)(C)Oc2ccc(OC)cc21,109.1
15,c1cn(Cc2nnc(C3CCN(C4CCNCC4)CC3)n2C2CC2)cn1,-5.551
16,CC(NC1(CNC(=O)CC2CCCC2)CCOCC1)c1ccccc1 (configuration not stated),-11.89
17,COc1c(CNCc2nnc3n2CCCCC3)c(C)nn1C.Cl,-7.415
18,Cc1ccnc(OC[C@]23COC[C@H]2CN(C(=O)c2ccnn2C)C3)n1,78.09
19,COc1cc(C(=O)NS(=O)(=O)c2cccc(C#N)c2)cc(OC)c1Br,100.1
20,CN(Cc1noc(C2CC2)n1)C1CCN(CCn2cc(C#N)cn2)C1 (configuration not stated),90.88
21,CS(=O)(=O)NCc1cc2n(n1)CCCN(Cc1ccc(Cl)s1)C2,7.385
22,Cc1ccc2c(c1)CCC2NCc1c(C)nn(CCO)c1C.Cl (configuration not stated),9.193
23,NC(=O)CCNC(=O)NCC1(c2ccccc2Cl)CCC1,-8.555
24,CC1(C)CCN1C(=O)c1cc(F)cc2[nH]cnc12,96.75
25,Cc1cc(C)c2c(c1)C1(CC(=O)Nc3c1cnn3C(C)C)C(=O)N2 (configuration not stated),-4.592
26,O=C(O)C[C@@H]1CCN(C(=O)c2cccs2)C[C@@H]1CCN1CCCCC1,-8.603
